Measured values from ChEMBL document CHEMBL3988442, “University of Dundee, Small-Polar-MMV Screening Library” (2021).
The campaign covered roughly 48,000 compounds. About 13,000 (27%) showed an effect of 50% or more. Some of the results follow.

system: Wolbachia pipientis; experiment: Anti-Wolbachia Cell-Based Screen; assay type: functional; set-up: scale not given: in the data most compounds retested in dose-response had high values; conditions: 5 µM

Structure (SMILES) | Percent Effect
CC(NC(=O)COc1ccccc1C(=O)O)c1ccc(F)cc1 (centres undefined) | -21.32%
CC(C)N1CCCC(C(=O)NCc2noc(Cc3ccccc3)n2)C1 (centres undefined) | -0.7063%
Cc1cnc(C)c(-c2cc(O)c3c(c2)CN(c2ncccn2)CCO3)n1 | -18.62%
O=C(c1cc(Cl)cc(Cl)c1)N1CCN(c2nccs2)CC1 | -10.96%
Cc1ccc(-c2nc(CC(=O)NCC3CCCN(C(C)C)C3)cs2)o1 (centres undefined) | 19.88%
COc1cc(C(N)=O)c(N(C)S(C)(=O)=O)cc1OC | -14.68%
CCOc1ccc(CC(=O)N2CCCC(n3nc(C)nc3C)C2)cc1 (centres undefined) | 81.54%
CO[C@@H]1CCN(C2CCOCC2)C[C@@H]1Cc1ccccc1.O=C(O)C(F)(F)F | -11.13%
Cc1cc(F)ccc1OC1(C(=O)O)CCN(Cc2nccn2C)CC1 | -12.18%
CCc1nnc(NC(=O)c2ccc(C3CCCN3CC(C)C)s2)s1 (centres undefined) | -1.663%
CCc1nsc(N2CCn3c(nnc3-c3ccccc3)C2)n1 | -13.36%
Cc1cccc2nc(CN3CCC(Cn4ccnn4)CC3)cc(=O)n12 | -3.748%
COCCNC(=O)[C@@H]1CCO[C@@H]2CCN(c3ccc(C)nn3)C[C@@H]21 | -1.212%
CN(C)CC(C)(C)CN1CCC(c2ccnc(-c3cccc(O)c3)c2)C1 (centres undefined) | -7.648%
CC1=N[C@@]2(CC[C@@H]3CN(Cc4ccc(C)cc4)C[C@@H]32)C(=O)N1CC1CC1.O=C(O)C(F)(F)F | 104.5%
CC(=O)N1CCCC(C(=O)N2Cc3nc(C)n(C)c(=O)c3C2)C1 (centres undefined) | 7.499%
CC(C)OC(=O)[C@@H]1CCN(C(=O)c2ccccn2)[C@@H]1c1ccc(F)cc1 | 116.9%
Cc1ccc(CN2Cc3ccccc3O[C@]3(CC[C@H](CO)CC3)C2)o1.Cl | 111.4%
CCc1[nH]c2c(CNC(=O)C3CNC(=O)C3)cc(C)cc2c1C (centres undefined) | -7.809%
CCN(C)CC(C)Cn1cnc(-c2ccccc2)c1-c1cncn1CC (centres undefined) | 1.36%
CC(C)OCCC1CCCCN1S(=O)(=O)c1cnn(C)c1 (centres undefined) | -6.246%
CCN1C(=O)COC[C@@H]1[C@H](O)c1ccc(NC(=O)COC)cc1 | -2.196%
N#Cc1ccc(N2CCN(c3nccs3)CC2)nc1 | -4.592%
CCOc1ccc(NC2CCN(CC(F)(F)F)C2=O)cc1C (centres undefined) | -0.2214%
CN(C)CC1(O)CCN(C(=O)Cc2ccc(Cl)c(Cl)c2)C1 (centres undefined) | -5.552%
O=S(=O)(NCC1(O)CCOc2ccccc21)c1ccc(Br)s1 (centres undefined) | -8.06%
CN1[C@H](CN2CCCC2)C[C@@H]2CN(C(=O)c3cnccn3)CC[C@@H]21 | 120.7%
Cc1ncc(CN)c(-c2cn(C)c3ccccc23)n1 | 142.3%
Cc1noc(CN(C)c2ccccc2)n1 | 0.05791%
